The record followed here is PubChem BioAssay (NCI).

Compounds without any hit were thinned out: in the full panel of roughly 83,000, 20% have a hit.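 Method: cells in 96-well plates; compound added at one concentration; 48 h incubation; percent growth measured; values under 10 scored active.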 A number with no mark means an inactive call. Activity calls are given as the source filed them.

The experiment deals with HL-60(TB) leukemia. The experiment can be described thus: NCI-60 one-dose screen, 48 h (100 = growth as untreated, 0 = no growth, -100 = all killed). The note with it: 10 µM unless noted.
In the case of `O=C(O)COc1ccc(Cl)c(Cl)c1`, the growth is 111%.

Take `Cc1cccc(Oc2ccc(Nc3ncnc4ccc(NC(=O)CNCCO)cc34)cc2Cl)c1`: the growth is -26.1% (active).

Turning to `CCN(CC)CCN(CCN(CC)CC)c1ccccc1`, the growth is 87.9%.

As for `CN1CCN(CC#CCOC(=O)CNC(=O)[C@]23CCC(C)(C)C[C@H]2C2=CC[C@@H]4[C@@]5(C)CC[C@H](O)C(C)(C)[C@@H]5CC[C@@]4(C)[C@]2(C)CC3)CC1`, the growth was 49.7%.

Turning to `O=C1Nc2ccc(F)cc2/C1=C\c1nc(-c2ccccc2F)n2ccccc12`, the growth was 120%.

Turning to `C=C1C(=O)O[C@H]2[C@H]1CC/C(CNC(=O)C(C)c1ccc(CC(C)C)cc1)=C\CC[C@@]1(C)O[C@@H]21` (stereo not given in full), the growth is -24.4% (active).

As for `NC(N)=Nc1nc2ccccc2n2c1nc1ccccc12`, the growth was 37.7%.

`COc1cccc(Nc2ccnc3[nH]c4ccc([N+](=O)[O-])cc4c23)c1`: the growth was 35.4%.

Take `O=S(=O)(O)CCI`: the growth is 99.5%.

With `C=C1C(=O)O[C@H]2[C@H]1CC/C(COC(=O)c1ccc(Br)cc1)=C\CC[C@@]1(C)O[C@@H]21`, the growth was -45.6% (active).

As to `Cc1ccc(-c2nc3nc(-c4ccc(F)cc4)nc(N4CCCNCC4)c3o2)cc1`, the growth was -70.3% (active).

For the compound `NC(N)=N/N=C/c1ccccc1`, the growth is 99.5%.

Take `COc1ccc(C(=O)C(CN(C)C)c2ccc(OC)cc2)cc1` (stereo not given): the growth is 36%.

On to `Cc1cc(Nc2nc(-c3ccncc3)nc3ccccc23)n[nH]1`, for which the growth was 49.1%.

In the case of `Cc1cccc(NC(=O)c2sc3nc4c(cc3c2N)CCC4)c1C`, the growth is 8.43% (active).

On to `CC(C)(C)c1cc(C[P+](c2ccccc2)(c2ccccc2)c2ccccc2)cc(C(C)(C)C)c1O`, for which the growth is -45.3% (active).

Turning to `COc1cc(/C=C/C(=O)CC(=O)/C=C/c2ccc(OC(=O)CCNC34CC5CC(CC(C5)C3)C4)c(OC)c2)ccc1OC(=O)CCNC12CC3CC(CC(C3)C1)C2`, the growth was -24% (active).

`CCOC(=O)c1cc(C(=O)c2cc(OC)c(OC)c(OC)c2)n2c1ccc1c3cccnc3ccc12`: the growth was 13.3%.

Regarding `COc1cccc(C(c2cc3c(cc2O)OCO3)N2CCOCC2)c1OC` (stereo not given), the growth was 97.1%.

For the compound `C#Cc1cc2c(N)c(C(=O)c3cc(OC)c(OC)c(OC)c3)[nH]c2cc1OC`, the growth is -6.26% (active).

`Fc1cc(F)cc(C(c2c[nH]c3ccccc23)c2c[nH]c3ccccc23)c1`: the growth was 147%.

Turning to `Cc1cccc(-n2c(C)nc3ccc(NC(=O)NCCCl)cc3c2=O)c1`, the growth is 113%.

As for `Cn1cc(-c2nonc2-c2c[nH]c3ccccc23)c2cccnc21`, the growth is 4.76% (active).

As for `COc1cc(-c2nc3ccccc3[nH]2)ccc1OCC(=O)N=Nc1c(O)[nH]c2ccc(Cl)cc12`, the growth is -30.8% (active).

`Cc1cnc(C(=O)NNc2nc3sc4c(c3c(=O)[nH]2)C(C)CCC4)cn1` (stereo not given): the growth is -30.7% (active).

Regarding `O=C(N/N=C/c1c[nH]c2ccccc12)c1cc(-c2ccccc2)on1`, the growth is 73.4%.

Turning to `Cc1ccc(OCC(=O)Nc2ccc(Oc3ccccc3)cc2)c([N+](=O)[O-])n1`, the growth is 69%.

As for `O=C(Nc1ccccc1[N+](=O)[O-])c1ccc(Cl)c(Cl)c1`, the growth is 90.2%.

As to `COc1cc(-c2nn(-c3ccc(C(=O)O)cc3)cc2C(=O)O)ccc1O`, the growth is 46.1%.

`COc1cc(/C=C/c2cc(/C=C/c3ccc(O)c(OC)c3)n(C(=O)Nc3ccc(Cl)cc3)n2)ccc1O`: the growth is -20.9% (active).

For the compound `CCOC(=O)N1C2CCC(C2)N1C(=O)OCC`, the growth was 92.4%.

`Cc1ccc(OCCOCCOCCOCCOCCOc2ccc(C)n(O)c2=S)c(=S)n1O`: the growth was -16.5% (active).

Regarding `C[C@H](NC(=O)[C@@H]1CSSC[C@@H](NC(=O)c2nc3ccccc3cc2O)C(=O)NCC(=O)N1C)c1ccccc1`, the growth is -27.6% (active).

On to `c1ccc(-c2ccc(-c3ccccc3)[nH]2)cc1`, for which the growth was 91.2%.

Turning to `COC(=O)c1cc2cc(-c3ccc(OC)cc3)cnc2[nH]1`, the growth was -2.68% (active).

Take `O=C(CS)OCC(COC(=O)CS)(COC(=O)CS)COC(=O)CS`: the growth was 67.2%.

For the compound `CCOC(=O)C(CSC(c1ccccc1)(c1ccccc1)c1ccccc1)NC(=O)C(CSC(c1ccccc1)(c1ccccc1)c1ccccc1)NC(c1ccccc1)(c1ccccc1)c1ccccc1` (stereo not given), the growth was 118%.

Turning to `CCCCCCCCCc1ccc(OCCOCCOCCOCCOCCOCCOCCOCCOCCO)cc1`, the growth is -40.9% (active).

As to `Nc1nc(Nc2ccccc2SSc2ccccc2Nc2nc(N)nc(-c3cccs3)n2)nc(-c2ccsc2)n1`, the growth is -7.94% (active).

Regarding `COc1ccc(/C(=C(\c2ccccc2)[N+](=O)[O-])c2ccc(OCCN3CCCC3)cc2)cc1`, the growth was 64.1%.
